From PubChem BioAssay (NCATS) come the findings set out here.

The nature of experiment [1]: AP1 Signaling Pathway (AID 357).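 Also: ME-180 reporter cells stimulated with EGF at its EC50 level; % is scaled to controls: 0 for no effect and ±100 for the full control effect.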 The following applies: ME-180 (cervical carcinoma) AP-1-bla reporter, EGF-induced, beta-lactamase ratio, 5 h; at 17.2 µM (top of the series) unless noted. The gist of the method: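 Titration-series screen for positive or negative modulators of EC50 EGF-induced signaling in ME-180 cells carrying an AP-1-driven beta-lactamase reporter. After 5 hours at 37 degrees Celsius, CCF4 460nm/530nm emission ratio gave %Activity; AC50 values derived.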

A short description of experiment [2]: NFAT Signaling Pathway (AID 444).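 Also: carbachol stimulus at about its EC50 of 1 µM final; % is scaled to controls: 0 for no effect and ±100 for the full control effect.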 The note with it: Jurkat NFAT-bla M1, carbachol, beta-lactamase ratio, 5 h; at 17.2 µM (top of the series) unless noted. The gist of the method:
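Read-out: CCF4 FRET ratio (460 nm/530 nm) after 1 h RT dye loading, used for %activity and AC50 from titration series. Cells: Jurkat NFAT-β-lactamase/M1 line, treated with compound plus 1 uM carbachol for 5 h, 37 °C.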

Experiment [3] has as its target Glucocorticoid receptor (Homo sapiens) (UniProt P04150). The experiment can be described thus: GR-GFP Redistribution (AID 450;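 active = compounds whose dose series gives a full or clear partial fitted curve of increased nuclear translocation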; also: potency is read from the fitted curve at half-maximal effect).

Molecules are shown by their SMILES. Unmarked numbers belong to inactive results. Results filed as inconclusive are left out. Calls of active or inactive are those of the source. Unless noted, calls follow the shape of the dose curve; as a rule, active = well fitted curve in either direction with a large enough effect (not every such curve was filed as active); inconclusive = small, poorly fitted or top-dose-only effect, or another doubt; inactive = flat fitted curve, though single readings scatter.

Glucocorticoid receptor (Homo sapiens), sequence (P04150 whole entry, looked up): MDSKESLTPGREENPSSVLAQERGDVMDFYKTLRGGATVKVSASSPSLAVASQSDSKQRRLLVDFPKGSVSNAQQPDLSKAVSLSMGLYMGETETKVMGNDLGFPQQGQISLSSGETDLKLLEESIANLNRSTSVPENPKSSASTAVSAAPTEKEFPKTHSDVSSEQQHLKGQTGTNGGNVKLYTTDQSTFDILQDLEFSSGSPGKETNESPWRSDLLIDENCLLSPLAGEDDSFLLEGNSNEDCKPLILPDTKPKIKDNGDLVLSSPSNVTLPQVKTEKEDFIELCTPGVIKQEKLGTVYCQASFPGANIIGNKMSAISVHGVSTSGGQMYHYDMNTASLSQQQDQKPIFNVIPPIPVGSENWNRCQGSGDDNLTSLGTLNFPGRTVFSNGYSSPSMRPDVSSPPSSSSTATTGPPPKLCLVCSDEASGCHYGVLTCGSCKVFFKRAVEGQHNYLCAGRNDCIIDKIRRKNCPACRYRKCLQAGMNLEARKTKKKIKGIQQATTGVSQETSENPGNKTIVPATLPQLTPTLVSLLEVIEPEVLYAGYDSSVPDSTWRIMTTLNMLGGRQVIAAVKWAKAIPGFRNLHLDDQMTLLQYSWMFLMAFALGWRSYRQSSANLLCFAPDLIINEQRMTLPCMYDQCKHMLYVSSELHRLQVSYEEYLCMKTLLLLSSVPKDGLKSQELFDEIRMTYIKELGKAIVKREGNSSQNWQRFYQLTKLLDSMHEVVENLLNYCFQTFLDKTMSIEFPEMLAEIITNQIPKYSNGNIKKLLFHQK

Consider `CCOC(=O)C1=C(N)n2c(s/c(=C\c3cccnc3)c2=O)=C(C(=O)OC)C1c1cccnc1` (stereo not drawn), for which the results for the activity change, negative = inhibition in experiment [1] and in experiment [2] were -8.91% and 23.6%, respectively. For the same molecule, in experiment [3], the Potency is greater than 20.6 µM.

Take `Nc1nonc1-c1noc(-c2ccccc2)n1`: the activity change, negative = inhibition in experiment [1] was 7.84%; in experiment [2], -13.1%. Moreover, in experiment [3], the Potency was greater than 20.6 µM.

Consider `Cc1cc(=O)oc(C)c1C(=O)NCCN1CCOCC1`, for which the activity change, negative = inhibition is 11.5% in experiment [1] and 7.8% in experiment [2]. The Potency in experiment [3] was greater than 20.6 µM.

In the case of `CN(C)S(=O)(=O)Nc1ccc(NS(=O)(=O)N(C)C)c(S(=O)(=O)c2ccccc2)c1`, the activity change, negative = inhibition in experiment [1] is -9.87%; in experiment [2] it was -5.57%. For the same molecule, the Potency in experiment [3] is greater than 20.6 µM.

For the molecule `Cc1ccc(SCc2[nH]nc3c2C(c2ccc(C)o2)C(C#N)=C(N)O3)cc1` (stereo not drawn), the activity change, negative = inhibition in experiment [1] is -23.1%; in experiment [2], -18.9%. For the same molecule, the Potency in experiment [3] was greater than 20.6 µM.

For `O=C1CC(c2ccccc2)n2nc(NS(=O)(=O)c3ccccc3)nc2N1` (stereo not drawn), the activity change, negative = inhibition in experiment [1] is 22.4%; in experiment [2] it was -10.9%. For the same molecule, in experiment [3], the Potency was greater than 20.6 µM.

As to `COc1ccccc1C1/C(=C(/O)c2ccc(OC(C)C)cc2)C(=O)C(=O)N1c1cc(C)on1` (stereo not drawn), the activity change, negative = inhibition in experiment [1] is -28.1%; in experiment [2], 27.8%. For the same molecule, the Potency in experiment [3] was greater than 20.6 µM.

Turning to `CC1(C)C2CCC1(C)C(OC(=O)CC(=O)O)C2` (stereo not drawn), the activity change, negative = inhibition in experiment [1] is 4.82%; in experiment [2], 8.38%. The Potency in experiment [3] was greater than 20.6 µM.

Take `C=CCOc1ccc(C2/C(=C(\O)c3ccc(F)cc3)C(=O)C(=O)N2CCCN(C)C)cc1` (stereo not drawn): the results for the activity change, negative = inhibition in experiment [1] and in experiment [2] were 4.74% and -5.15%, respectively. Besides, the Potency in experiment [3] was greater than 20.6 µM.

In the case of `CCCCOc1cccc(-c2nnc(N)s2)c1`, the activity change, negative = inhibition is -19.6% in experiment [1] and 7.5% in experiment [2]. In addition, the Potency in experiment [3] was greater than 20.6 µM.

As for `N#Cc1c2c(c(-c3ccccc3)[nH]c1=O)CCCC2`, the activity change, negative = inhibition in experiment [1] was 5.23%; in experiment [2], 10.7%. In experiment [3], the Potency is greater than 20.6 µM.

Take `CCOC(=O)CSc1nc(N)c(C#N)c(-c2ccc(OC)cc2)c1C#N`: the activity change, negative = inhibition in experiment [1] was -27.1%; in experiment [2], 2.57%. In addition, in experiment [3], the Potency was greater than 20.6 µM.

Take `COc1ccc(Cn2ccnc2)cc1Br`: the activity change, negative = inhibition is 4.25% in experiment [1] and -14% in experiment [2]. In addition, the Potency in experiment [3] was greater than 20.6 µM.

As to `COc1ccc(N2C(=O)C3C(C2=O)C2C=CC3C23CC3)c(OC)c1` (stereo not drawn), the activity change, negative = inhibition in experiment [1] is 16.2%; in experiment [2] it was 5.04%. For the same molecule, the Potency in experiment [3] is greater than 20.6 µM.

Consider `CCOC(=O)CSC1=C(C#N)C(=O)NC(c2ccc(OC)c(OC)c2)S1` (stereo not drawn), for which the results for the activity change, negative = inhibition in experiment [1] and in experiment [2] were -12.5% and -123% (active), respectively. For the same molecule, the Potency in experiment [3] is greater than 20.6 µM.

On to `O=C(NCCN1CCCCC1)c1ccc(=O)oc1`, for which the activity change, negative = inhibition in experiment [1] is 13.4%; in experiment [2], 6.11%. The Potency in experiment [3] was greater than 20.6 µM.

Regarding `CC1(C)CC(=O)C(C2=NC(C)(C)Cc3ccccc32)=C(O)C1`, the activity change, negative = inhibition in experiment [1] is 2.44%; in experiment [2], 2.48%. Besides, the Potency in experiment [3] is greater than 20.6 µM.

As to `Clc1ccc(SCc2cn3ccsc3n2)cc1`, the figures for the activity change, negative = inhibition in experiment [1] and in experiment [2] were -22.5% and 9.85%, respectively. Also, the Potency in experiment [3] was greater than 20.6 µM.

For the molecule `CC1(C)Cc2c(C#N)c(NCCc3ccccc3)nc(-c3ccco3)c2CO1`, the activity change, negative = inhibition in experiment [1] is 14.4%; in experiment [2] it was 80.9% [activator] (active). Moreover, the Potency in experiment [3] is greater than 20.6 µM.

`COC(=O)Sc1nc(N2CCOCC2)c2c(c1C#N)CC(C)(C)OC2`: the figures for the activity change, negative = inhibition in experiment [1] and in experiment [2] were -17.4% and -7.69%, respectively. Further, the Potency in experiment [3] is greater than 20.6 µM.

Take `CCCOc1ccc(C2/C(=C(/O)c3ccccc3)C(=O)C(=O)N2CCCN(C)C)cc1OC` (stereo not drawn): the activity change, negative = inhibition in experiment [1] is 13.7%; in experiment [2], 3.58%. Further, the Potency in experiment [3] is greater than 20.6 µM.

In the case of `C=C(Br)CN1CCN(CC(=C)Br)CC1`, the figures for the activity change, negative = inhibition in experiment [1] and in experiment [2] were 10.5% and -10.3%, respectively. Further, the Potency in experiment [3] was greater than 20.6 µM.

Take `Cn1ncc(N=Cc2c(O)ccc3ccccc23)c1C(=O)N1CCOCC1`: the activity change, negative = inhibition in experiment [1] was 1.1%; in experiment [2] it was -28.4%. For the same molecule, in experiment [3], the Potency was greater than 20.6 µM.

For the molecule `CCOC(=O)N1CCN(C2OC(=O)c3ccccc32)CC1` (stereo not drawn), the figures for the activity change, negative = inhibition in experiment [1] and in experiment [2] were 0.827% and 27.2%, respectively. For the same molecule, the Potency in experiment [3] was greater than 20.6 µM.

`O=C(NO)c1ccccc1O`: the activity change, negative = inhibition was -4.21% in experiment [1] and -9.27% in experiment [2]. For the same molecule, the Potency in experiment [3] is greater than 20.6 µM.

With `Cc1ccc(Oc2nc3c(c(=O)n(Cc4ccccc4F)c(=O)n3C)n2C)cc1`, the activity change, negative = inhibition in experiment [1] is -27.5%; in experiment [2] it was 11.5%. For the same molecule, the Potency in experiment [3] is greater than 20.6 µM.

Take `O=C1OC(N2CCN(C/C=C/c3ccccc3)CC2)c2ccccc21` (stereo not drawn): the activity change, negative = inhibition in experiment [1] was 7.53%; in experiment [2] it was 10.2%. Also, the Potency in experiment [3] is greater than 20.6 µM.

With `CC(=O)c1ccc(O)c(CO)c1`, the values for the activity change, negative = inhibition in experiment [1] and in experiment [2] were 12.6% and -1.78%, respectively. Also, the Potency in experiment [3] was greater than 20.6 µM.

Consider `COc1ccc(CCCNC(=O)CC#N)cc1OC`, for which the activity change, negative = inhibition was 13.8% in experiment [1] and -4.61% in experiment [2]. The Potency in experiment [3] is greater than 20.6 µM.

`CCCCc1nc(NCCNC(=O)c2ccco2)c(C#N)c2c1CSC(C)(C)C2`: the activity change, negative = inhibition in experiment [1] is -22.7%; in experiment [2], 12.2%. Besides, the Potency in experiment [3] was greater than 20.6 µM.

As for `Cc1[nH]c(=O)[nH]c(=O)c1S(=O)(=O)N1CCCC1`, the activity change, negative = inhibition is 11.7% in experiment [1] and -7.3% in experiment [2]. Moreover, the Potency in experiment [3] was greater than 20.6 µM.
